Source: PubChem BioAssay (NCATS)
“And” between values parts separate entries of the source, which are not always exact repeats. Identical values can stand only once. Inconclusive results are not listed. The source holds several records for some structures; these can differ, active in one and inactive in another. The source made the active and inactive calls. Unless noted, calls come from the whole dose curve; as a rule, active = well fitted inhibition curve with a large enough effect; inconclusive = small, poorly fitted or top-dose-only effect; inactive = flat fitted curve, though single readings scatter.

Key:
[1] = Drug repurposing screens with cells derived from glioblastoma tumor samples (AID 1345199); conditions: GBM patient neurospheres viability, ATP luminescence, 48 h; note: nearly all actives have a fitted effect of over 40% in size; note: potency is the fitted concentration of half-maximal effect; for activity, negative = cell killing: % is set by controls: 0 for no effect and ±100 for the full control effect
Procedure, shortened: (§1)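 Four patient lines of CD133+ GBM neurospheres were screened at several concentrations; hits were retested in those lines plus three slower-growing GBM lines, using 48-hour treatment and ATP-based viability.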

astro = control astrocytes; test: as above; conditions: viability, ATP luminescence, 48 h; series mostly up to 45.9 µM
Procedure, shortened: as §1

[2] = target: Nuclear receptor subfamily 1 group I member 2 (Rattus norvegicus) (UniProt Q9R1A7); test: qHTS assay for small molecule activators of the rat pregnane X receptor (rPXR) signaling pathway (AID 651751; call rule not given here; note: 0% is about no effect); conditions: rPXR reporter cells, luciferase (One-Glo), 24 h
[3] = qHTS assay for small molecule activators of the human pregnane X receptor (PXR) signaling pathway (AID 720659; call rule not given here; note: 0% is about no effect); conditions: DPX-2 HepG2 CYP3A4-luciferase, 24 h; series mostly up to 92.3 µM
[4] = at 45.9 µM (top of the series), tumour line B
[5] = at 45.9 µM (top of the series), tumour line D
[6] = at 46.1 µM (top of the series), tumour line C
[7] = at 46 µM (top of the series), tumour line A

Sequence of Nuclear receptor subfamily 1 group I member 2 (Rattus norvegicus) (Q9R1A7 whole entry, looked up): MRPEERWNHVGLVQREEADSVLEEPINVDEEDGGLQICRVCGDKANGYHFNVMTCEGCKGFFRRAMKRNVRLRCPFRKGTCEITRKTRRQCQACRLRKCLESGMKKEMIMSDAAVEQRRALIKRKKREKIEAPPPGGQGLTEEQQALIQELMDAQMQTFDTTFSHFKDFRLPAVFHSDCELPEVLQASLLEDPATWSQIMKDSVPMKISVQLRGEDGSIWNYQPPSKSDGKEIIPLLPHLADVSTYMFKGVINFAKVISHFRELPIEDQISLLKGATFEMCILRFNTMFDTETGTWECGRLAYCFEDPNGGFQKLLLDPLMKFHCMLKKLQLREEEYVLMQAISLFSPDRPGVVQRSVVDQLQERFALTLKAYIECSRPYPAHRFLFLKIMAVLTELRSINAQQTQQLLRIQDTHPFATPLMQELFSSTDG

NC(Cc1ccccc1)C(=O)O (stereo not given)
inactive: activity, negative = cell killing [1, 4] -8.84% | activity, negative = cell killing [1, 5] 10.2% | activity, negative = cell killing [1, 6] -12.6% | Potency (astro)

CC(CCc1ccc(O)cc1)NCC(O)c1ccc(O)cc1 (stereo not given)
inactive: activity, negative = cell killing [1, 4] 1.78% | activity, negative = cell killing [1, 5] 4.34% | activity, negative = cell killing [1, 6] 2.7% | Potency (astro)

OC[C@H]1O[C@@](CO)(O[C@H]2O[C@H](CO)[C@@H](O)[C@H](O)[C@H]2O)[C@@H](O)[C@@H]1O
inactive: activity, negative = cell killing [1, 4] -5.09% | activity, negative = cell killing [1, 5] -14.4% | activity, negative = cell killing [1, 6] -22.3% | Potency (astro) | max response [2] 1.07% | outcome [3]

Oc1cccc(O)c1O
inactive: activity, negative = cell killing [1, 4] -15.1% | activity, negative = cell killing [1, 5] 2.75% | activity, negative = cell killing [1, 6] 15.2% | Potency (astro) | max response [2] -3.92% | outcome [3]

O=[N+]([O-])O[C@@H]1CO[C@H]2[C@@H]1OC[C@@H]2O
inactive: activity, negative = cell killing [1, 4] -16.9% | activity, negative = cell killing [1, 5] -5.25% | activity, negative = cell killing [1, 7] -36.5% | Potency (astro)

CO[C@@H]1[C@H](OC(=O)/C=C/C=C/C=C/C=C/C(=O)O)CC[C@]2(CO2)[C@H]1[C@@]1(C)O[C@@H]1CC=C(C)C
inactive: activity, negative = cell killing [1, 4] 2.14% | activity, negative = cell killing [1, 5] -9.21% | activity, negative = cell killing [1, 6] 4.82% | max response [2] -5.29% | outcome [3]

CCOC(=O)[C@H](CS)NCCN[C@@H](CS)C(=O)OCC
inactive: activity, negative = cell killing [1, 4] -15.2% | activity, negative = cell killing [1, 5] -8.47% | activity, negative = cell killing [1, 6] -15.5% | Potency (astro)

NCCO/C=C/[C@H](N)C(=O)O
inactive: activity, negative = cell killing [1, 4] -6.64% | activity, negative = cell killing [1, 5] 5.28% | activity, negative = cell killing [1, 6] 26.3% | Potency (astro) | max response [2] -1.31%

NC(=O)OCC(O)COc1ccc(Cl)cc1 (stereo not given)
inactive: activity, negative = cell killing ([1]; at 20 µM (top of the series), tumour line C) 0.2% | activity, negative = cell killing ([1]; at 21.2 µM (top of the series), tumour line B) -15.4% | activity, negative = cell killing ([1]; at 21.2 µM (top of the series), tumour line D) -22.6% | Potency (astro)

CC(=O)N[C@@H](C=O)[C@@H](O)[C@H](O)[C@H](O)CO
inactive: activity, negative = cell killing [1, 4] -6.52% | activity, negative = cell killing [1, 5] -3.57% | activity, negative = cell killing [1, 6] -2.77% | Potency (astro)

CCCCCCCCCCCCCCCCCC(=O)OC[C@@H](O)[C@H]1OC[C@H](O)[C@H]1O
inactive: activity, negative = cell killing [1, 4] 3.83% | activity, negative = cell killing [1, 5] 2.86% | activity, negative = cell killing [1, 6] -1.68% | Potency (astro) | max response [2] 2.96%

CN[C@H](CC(C)C)C(=O)N[C@H]1C(=O)N[C@@H](CC(N)=O)C(=O)N[C@H]2C(=O)N[C@H]3C(=O)N[C@H](C(=O)N[C@@H](C(=O)O)c4cc(O)cc(O)c4-c4cc3ccc4O)[C@H](O)c3ccc(c(Cl)c3)Oc3cc2cc(c3O[C@@H]2O[C@H](CO)[C@@H](O)[C@H](O)[C@H]2O[C@H]2C[C@](C)(N)C(O)[C@H](C)O2)Oc2ccc(cc2Cl)[C@H]1O (stereo not given in full)
inactive: activity, negative = cell killing [1, 4] -21.4% and -13.5% | activity, negative = cell killing [1, 5] -14.4% and -8.53% | activity, negative = cell killing [1, 6] -11% and 8.66% | Potency (astro)

CO/N=C(/C(=O)N[C@@H]1C(=O)N2C(C(=O)O)=C(COC(N)=O)CS[C@H]12)c1ccco1
inactive: activity, negative = cell killing [1, 4] 3.13% and -9.26% | activity, negative = cell killing [1, 5] -9.35% and -16.7% | activity, negative = cell killing [1, 6] 6.13% and -0.48% | Potency (astro) | max response [2] -2.68% | outcome [3]

CC(C)=CCC/C(C)=C/C=C/C(C)=C/C=C/C(C)=C/C=C/C=C(C)/C=C/C=C(C)/C=C/C=C(\C)CCC=C(C)C
inactive: activity, negative = cell killing [1, 4] -10.4% | activity, negative = cell killing [1, 5] -12.4% | activity, negative = cell killing [1, 6] 14.8% | Potency (astro)

C[C@@H]1C[C@H]2[C@@H]3C[C@H](F)C4=CC(=O)C=C[C@]4(C)[C@@]3(Cl)[C@@H](O)C[C@]2(C)[C@H]1C(=O)COC(=O)C(C)(C)C
inactive: activity, negative = cell killing [1, 4] -18.4% | activity, negative = cell killing [1, 5] -9.89% | activity, negative = cell killing [1, 6] -26.7% | Potency (astro)

CS(=O)(=O)c1ccc([C@@H](O)[C@@H](COC(=O)CN)NC(=O)C(Cl)Cl)cc1
inactive: activity, negative = cell killing [1, 4] -20.1% | activity, negative = cell killing [1, 6] -21.6% | Potency (astro)

CO[C@H]1O[C@@H]2O[C@@]3(C)CC[C@H]4[C@H](C)CC[C@@H]([C@H]1C)[C@@]24OO3
inactive: activity, negative = cell killing [1, 4] -14.7% | activity, negative = cell killing [1, 5] 1.49% | activity, negative = cell killing [1, 6] -10.2% | Potency (astro)

OCCOCCOCCO
inactive: activity, negative = cell killing [1, 4] -6.55% | activity, negative = cell killing [1, 5] -3.68% | activity, negative = cell killing [1, 6] 4.43% | Potency (astro) | max response [2] 0.109% and -2.24%

O=C(CCCN1CCN2CCCC2C1)c1ccc(F)cc1 (stereo not given)
inactive: Potency (astro)

O=C(c1cc2ccccc2o1)N1CCN(Cc2ccccc2)CC1
inactive: activity, negative = cell killing [1, 4] -15.4% | Potency (astro)
active: Potency ([1]; tumour line A) 11.2 µM

CC(C)OC(=O)Nc1ccc2nc(-c3cscn3)[nH]c2c1
active: Potency (astro) 2.82 µM

CCN(CC)CCOc1ccc2nc(N(C)C)sc2c1
inactive: Potency (astro)

CCCCCCCCCC(=O)NO
inactive: activity, negative = cell killing [1, 4] -14.3% | activity, negative = cell killing [1, 6] -21.2% and 7.01% | Potency (astro)

O=C(NNCS(=O)(=O)O)c1ccncc1
inactive: activity, negative = cell killing [1, 4] -4.21% | activity, negative = cell killing [1, 7] -67.1% | Potency (astro)

CCN(CC)CCCC(C)Nc1cc(/C=C/c2ccccc2Cl)nc2cc(Cl)ccc12 (stereo not given)
inactive: Potency (astro)

CN=C1C=CC(=C(c2ccc(N(C)C)cc2)c2ccc(N(C)C)cc2)C=C1
active: Potency (astro) 11.2 µM
